Calls of active or inactive are those of the source. Rule for the calls: active = hit-call score of the fitted dose curve at least 0.9, where 1 is the maximum; inactive = score below 0.9.
Experiments:
[1] = read-out: Macrophage colony-stimulating factor (MCSF), CSF1 (gene 1435); test: BSK_hDFCGF_MCSF: BioMAP Diversity Plus: hDFCGF Assay for Macrophage colony-stimulating factor (MCSF) Biomarker Activity (AID 2283060); settings: primary human foreskin fibroblasts; actives raise or lower the signal
In short: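 fibroblasts (human foreskin, primary), 24 h post-dose; M-CSF by ELISA; bidirectional fit, DMSO = baseline.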

[2] = read-out: TIMP metallopeptidase inhibitor 1 (TIMP1), TIMP1 (gene 7076); test: BSK_hDFCGF_TIMP1: BioMAP Diversity Plus: hDFCGF Assay for TIMP metallopeptidase inhibitor 1 (TIMP1) Biomarker Activity (AID 2283062); settings: primary human foreskin fibroblasts; actives raise or lower the signal
In short: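 Bidirectional curve fitting against DMSO baseline yielded this endpoint, based on ELISA detection of TIMP-1 in primary human foreskin fibroblasts exposed to compound for 24 h.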

[3] = read-out: Monokine induced gamma interferon (MIG), CXCL9 (gene 4283); test: BSK_hDFCGF_MIG: BioMAP Diversity Plus: hDFCGF Assay for Monokine induced gamma interferon (MIG) Biomarker Activity (AID 2283063); settings: primary human foreskin fibroblasts; actives raise or lower the signal
In short: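 Endpoint derived by bidirectional fitting relative to DMSO; MIG quantified via ELISA in primary human foreskin fibroblasts harvested 24 h after dosing.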

[4] = read-out: Matrix Metallopeptidase 1 (MMP1), MMP1 (gene 4312); test: BSK_hDFCGF_MMP1: BioMAP Diversity Plus: hDFCGF Assay for Matrix Metallopeptidase 1 (MMP1) Biomarker Activity (AID 2283064); settings: primary human foreskin fibroblasts; actives raise or lower the signal
In short: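 Primary human foreskin fibroblasts exposed to chemicals for 24 h; MMP1 measured by ELISA. Cytotoxicity tracked by SRB staining in parallel cultures; bidirectional fit relative to DMSO.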

[5] = read-out: Vascular cell adhesion molecule 1 (VCAM1), VCAM1 (gene 7412); test: BSK_hDFCGF_VCAM1: BioMAP Diversity Plus: hDFCGF Assay for Vascular cell adhesion molecule 1 (VCAM1) Biomarker Activity (AID 2283065); settings: primary human foreskin fibroblasts; actives raise or lower the signal;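 for AC50: VCAM-1 protein level quantified by ELISA after 24 h chemical exposure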
In short: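 Measured after 24 h chemical treatment of primary human skin fibroblasts, VCAM-1 was detected by ELISA and concentration-response analysed in both directions versus DMSO vehicle.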

[6] = read-out: Plasminogen activator inhibitor-1 (PAI1), SERPINE1 (gene 5054); test: BSK_hDFCGF_PAI1: BioMAP Diversity Plus: hDFCGF Assay for Plasminogen activator inhibitor-1 (PAI1) Biomarker Activity (AID 2283066); settings: primary human foreskin fibroblasts; actives raise or lower the signal
In short: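 Human foreskin fibroblast primary cells, 24 h chemical exposure; PAI-1 measured by ELISA. Bidirectional fitting relative to DMSO; parallel cultures stained with SRB for total protein to flag overt cytotoxicity.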

[7] = read-out: Intercellular Adhesion Molecule 1 (ICAM1), ICAM1 (gene 3383); test: BSK_KF3CT_ICAM1: BioMAP Diversity Plus: KF3CT Assay for Intercellular Adhesion Molecule 1 (ICAM1) Biomarker Activity (AID 2283067); settings: primary human keratinocytes with fibroblasts; actives raise or lower the signal
In short: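 Bidirectional curve fitting against a DMSO baseline was applied to ICAM-1 ELISA signal from primary human skin co-cultures harvested 24 h after treatment, with SRB staining of parallel wells for overt cytotoxicity.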

[8] = read-out: Interferon-gamma inducible Protein 10 (IP10), CXCL10 (gene 3627); test: BSK_KF3CT_IP10: BioMAP Diversity Plus: KF3CT Assay for Interferon-gamma inducible Protein 10 (IP10) Biomarker Activity (AID 2283068); settings: primary human keratinocytes with fibroblasts; actives raise or lower the signal
In short: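 In a primary skin co-culture of keratinocytes and fibroblasts, IP-10 is quantified by ELISA at 24 h after dosing. SRB staining of parallel wells monitors overt toxicity. Curves are fitted both directions against DMSO.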

[9] = BSK_KF3CT_SRB: Viability Assessment in the BioMAP Diversity Plus: KF3CT Assay (AID 2283069); settings: primary human keratinocytes with fibroblasts;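 note: total protein by sulforhodamine B staining as a cytotoxicity measure; read 24 h after compound addition; fitted for both signal gain and loss against DMSO baseline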
In short: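 Human keratinocyte and foreskin fibroblast co-culture exposed to chemical for 24 h. Total protein measured in parallel cultures by 0.1% sulforhodamine B staining after 10% TCA fixation, read at 560 nm; bidirectional fit relative to DMSO.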

[10] = read-out: Interleukin-1 alpha (IL1a), IL1A (gene 3552); test: BSK_KF3CT_IL1a: BioMAP Diversity Plus: KF3CT Assay for Interleukin-1 alpha (IL1a) Biomarker Activity (AID 2283070); settings: primary human keratinocytes with fibroblasts; actives raise or lower the signal
In short: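 Primary human keratinocyte plus foreskin fibroblast co-culture, dosed and measured at 24 h in 96-well plates. IL-1a level quantified by ELISA; bidirectional fit relative to DMSO.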

[11] = read-out: TIMP metallopeptidase inhibitor 2 (TIMP2), TIMP2 (gene 7077); test: BSK_KF3CT_TIMP2: BioMAP Diversity Plus: KF3CT Assay for TIMP metallopeptidase inhibitor 2 (TIMP2) Biomarker Activity (AID 2283071); settings: primary human keratinocytes with fibroblasts; actives raise or lower the signal
In short: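 Co-culture of human primary keratinocytes and foreskin fibroblasts, measured 24 h after chemical dosing. TIMP-2 quantified by ELISA and fitted in both directions relative to DMSO. Cytotoxicity checked in parallel cultures by SRB total-protein staining.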

[12] = read-out: Transforming growth factor beta 1 (TGFb1), TGFB1 (gene 7040); test: BSK_KF3CT_TGFb1: BioMAP Diversity Plus: KF3CT Assay for Transforming growth factor beta 1 (TGFb1) Biomarker Activity (AID 2283072); settings: primary human keratinocytes with fibroblasts; actives raise or lower the signal
In short: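 Human keratinocyte/foreskin fibroblast co-culture; TGF-b1 measured by ELISA 24 h after dosing, fitted bidirectionally versus DMSO. Cytotoxicity checked in parallel cultures by total protein (SRB staining, 560 nm).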

[13] = read-out: C-C motif chemokine 2 (Homo sapiens) (UniProt P13500); test: BSK_KF3CT_MCP1: BioMAP Diversity Plus: KF3CT Assay for Monocyte Chemoattractant Protein 1 (MCP1/CCL2) Biomarker Activity (AID 2283073); settings: primary human keratinocytes with fibroblasts; actives raise or lower the signal
In short: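 Biomarker MCP-1 is measured by ELISA in primary human keratinocytes co-cultured with foreskin fibroblasts, 24 h after chemical treatment; DMSO serves as the negative control and activity baseline.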

[14] = read-out: Matrix Metallopeptidase 9 (MMP9), MMP9 (gene 4318); test: BSK_KF3CT_MMP9: BioMAP Diversity Plus: KF3CT Assay for Matrix Metallopeptidase 9 (MMP9) Biomarker Activity (AID 2283074); settings: primary human keratinocytes with fibroblasts; actives raise or lower the signal;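 for AC50: MMP9 protein level quantified by ELISA in the co-culture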
In short: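 Human keratinocyte and foreskin fibroblast co-culture exposed to chemicals for 24 h; MMP9 biomarker measured by ELISA, bidirectional fitting relative to DMSO; cytotoxicity tracked by SRB total protein staining in parallel cultures.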

[15] = read-out: urokinase plasminogen activator (uPA), PLAU (gene 5328); test: BSK_KF3CT_uPA: BioMAP Diversity Plus: KF3CT Assay for urokinase plasminogen activator (uPA) Biomarker Activity (AID 2283075); settings: primary human keratinocytes with fibroblasts; actives raise or lower the signal
In short: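 Primary human keratinocyte/foreskin fibroblast co-culture exposed to chemical; uPA measured by ELISA at 24 h. Bidirectional fit versus DMSO, with parallel SRB total-protein staining for cytotoxicity.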

CD40, CD40 (gene 958) = test: BSK_LPS_CD40: BioMAP Diversity Plus: LPS Assay for CD40 Biomarker Activity (AID 2283076); settings: primary human HUVEC with PBMC; actives raise or lower the signal
In short: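 Using a multiplexed primary human co-culture (umbilical vein endothelium plus PBMC), CD40 was read by ELISA 24 h after dosing, with cytotoxicity tracked by sulforhodamine B staining of parallel cultures and activity fitted bidirectionally versus DMSO.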

[16] = read-out: E-selectin (Homo sapiens) (UniProt P16581); test: BSK_LPS_Eselectin: BioMAP Diversity Plus: LPS Assay for Eselectin Biomarker Activity (AID 2283077); settings: primary human HUVEC with PBMC; actives raise or lower the signal
In short: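 Dose chemical onto LPS-driven HUVEC/PBMC co-culture; after 24 h, run ELISA for E-selectin; fit up- and down-going responses relative to DMSO control.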

[17] = read-out: Interleukin-8 (IL8), CXCL8 (gene 3576); test: BSK_LPS_IL8: BioMAP Diversity Plus: LPS Assay for Interleukin-8 (IL8) Biomarker Activity (AID 2283078); settings: primary human HUVEC with PBMC; actives raise or lower the signal
In short: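 In this LPS system, chemical-treated human umbilical vein endothelium/PBMC co-cultures were harvested at 24 h for IL-8 ELISA.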

[18] = BSK_hDFCGF_SRB: Viability Assessment in the BioMAP Diversity Plus: hDFCGF Assay (AID 2283061); settings: primary human foreskin fibroblasts;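 note: cells exposed to compound for 24 h before the read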
In short: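 SRB-based viability read on primary human skin fibroblasts at 24 h: TCA fixation, 0.1% dye, 560 nm. Gain or loss of signal is fitted against the DMSO negative control.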

[19] = BSK_LPS_SRB: Viability Assessment in the BioMAP Diversity Plus: LPS Assay (AID 2283079); settings: primary human HUVEC with PBMC;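 note: total protein by sulforhodamine B absorbance as a cytotoxicity measure; measured one day after compound addition; fitted in both directions against DMSO so loss or gain of signal counts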
In short: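 Cytotoxicity endpoint in human endothelial–PBMC co-culture: 24 h exposure, then SRB (0.1%) staining, 560 nm read.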

Measured: AC50

Chain of E-selectin (Homo sapiens) (P16581 whole entry, looked up): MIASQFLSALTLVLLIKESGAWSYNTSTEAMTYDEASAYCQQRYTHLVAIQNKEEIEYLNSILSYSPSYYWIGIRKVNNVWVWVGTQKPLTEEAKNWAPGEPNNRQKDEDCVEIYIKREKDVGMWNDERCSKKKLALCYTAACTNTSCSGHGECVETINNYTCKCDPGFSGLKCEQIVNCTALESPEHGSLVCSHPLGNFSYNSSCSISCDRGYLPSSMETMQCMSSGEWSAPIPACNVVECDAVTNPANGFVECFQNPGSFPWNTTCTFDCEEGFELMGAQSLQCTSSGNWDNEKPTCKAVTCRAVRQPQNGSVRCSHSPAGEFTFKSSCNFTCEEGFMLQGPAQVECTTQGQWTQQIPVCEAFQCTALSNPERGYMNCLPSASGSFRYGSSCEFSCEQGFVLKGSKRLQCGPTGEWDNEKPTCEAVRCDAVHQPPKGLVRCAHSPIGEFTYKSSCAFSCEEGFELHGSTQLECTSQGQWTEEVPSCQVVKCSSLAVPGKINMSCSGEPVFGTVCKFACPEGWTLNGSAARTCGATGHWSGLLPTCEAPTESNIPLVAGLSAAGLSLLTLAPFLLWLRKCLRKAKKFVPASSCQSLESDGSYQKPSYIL

COc1ccc(O)c(C(C)(C)C)c1
inactive: [1] | [2] | [3] | [4] | [5] | [6] | [7] | [8] | [9] | [10] | [11] | [12] | [13] | [14] | [15] | CD40, CD40 (gene 958) | [16] | [17]

CCCCCCCCCC[N+](C)(C)CCCCCCCCCC
active: [1] 2.04 µM | [18] 1.81 µM | [2] 2 µM | [3] 2.95 µM | [4] 1.97 µM | [5] 3.39 µM | [6] 1.58 µM | [7] 10.7 µM | [8] 6.12 µM | [9] 5.41 µM | [10] 6.82 µM | [11] 4.71 µM | [13] 4.69 µM | [14] 4.56 µM | [15] 5.24 µM | CD40, CD40 (gene 958) 4.27 µM | [16] 4.41 µM | [17] 5.86 µM

ClC1=C(Cl)[C@]2(Cl)[C@@H]3[C@@H]4C[C@@H]([C@H]5O[C@@H]45)[C@@H]3[C@@]1(Cl)C2(Cl)Cl
inactive: [1] | [18] | [2] | [3] | [4] | [5] | [6] | [7] | [8] | [9] | [10] | [11] | [13] | [14] | [15] | CD40, CD40 (gene 958) | [16] | [17]

Cc1ccccc1[N+](=O)[O-]
inactive: [1] | [18] | [2] | [3] | [4] | [5] | [6] | [7] | [8] | [9] | [10] | [11] | [12] | [13] | [14] | [15] | CD40, CD40 (gene 958) | [16] | [17]

CC#Cc1cc(C)nc(Nc2ccccc2)n1
inactive: [1] | [2] | [3] | [4] | [5] | [6] | [7] | [8] | [9] | [10] | [11] | [12] | [13] | [14] | [15] | CD40, CD40 (gene 958) | [16] | [17]

CC(C)(O)C(=O)Nc1ccc([N+](=O)[O-])c(C(F)(F)F)c1
inactive: [1] | [18] | [2] | [3] | [4] | [5] | [6] | [7] | [8] | [9] | [10] | [11] | [12] | [13] | [14] | [15] | CD40, CD40 (gene 958) | [16] | [19]

Nn1cnnc1
inactive: [1] | [18] | [2] | [3] | [4] | [5] | [6] | [7] | [8] | [9] | [10] | [11] | [13] | [14] | [15] | CD40, CD40 (gene 958) | [16] | [17] | [19]

Reference: PubChem BioAssay (EPA / NIEHS)
